Source: PubChem BioAssay (National Center for Advancing Translational Sciences (NCATS))
DT40 TDP1 no CPT = qHTS for Inhibitors of human tyrosyl-DNA phosphodiesterase 1 (TDP1): qHTS in cells in absence of CPT; DT40 Tdp1-/- hTDP1 cells, no CPT, ATP luminescence, 48 h; Potency, µM (doses to about 46.2 µM), without a hit: top-dose activity change, negative = growth inhibition, most hits filed as inhibitors; hit rate 15% among 420,000; also: potency is read from the fitted curve at half-maximal effect; nearly all actives have a fitted effect of over 55% in size
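DT40 Tdp1-/-;hTDP1 cells, no CPT (DMSO vehicle only), 400 cells/well; compounds pin-transferred; ≥48 hr, 37 °C; CellTiter-Glo 30 min RT dark, luminescence read.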
ELG1 DNA repair = inhibitors of ELG1-dependent DNA repair in HEK293T cells | Potency, µM (series often up to 46.1 µM), for the others: at the highest dose activity change, negative = inhibition, usual class: inhibitors | hit rate 2.3% among 330,000 | AID 504467 | HEK293T ELG1-luciferase reporter, luminescence, 16 h; DNA damage induced by 5-fluorouridine; also: potency is read from the fitted curve at half-maximal effect; nearly all actives have a fitted effect of over 55% in size
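5-Fluorouridine DNA damage + compound/DMSO, 2,000 cells/well, 16 h, 37 °C/5% CO2. ONE-Glo, 30 min RT, luminescence. Readout = decrease in reporter signal.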
TDP1 cell CPT = growth inhibition of DT40 Tdp1-/-;hTDP1 cells with camptothecin (screen for TDP1 inhibitors). chicken DT40 Tdp1-/-;hTDP1 cells + 20 nM CPT, ATP luminescence, 48 h. Potency, µM (top dose mostly 46.2 µM), for the others: at the highest dose activity change, negative = growth inhibition, actives largely listed as inhibitors. hit rate 12% among 420,000. AID 686979; also: potency is read from the fitted curve at half-maximal effect; nearly all actives have a fitted effect of over 55% in size
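Chicken DT40 Tdp1-/- cells complemented with human TDP1, 400 cells/well, exposed to compounds plus 20 nM camptothecin for at least 48 h at 37 C; viability read as ATP content by CellTiter-Glo luminescence.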
IL-1B inflam inh = inflammasome signaling inhibition, IL-1 beta readout. THP-1 LPS/ATP IL-1B secretion, AlphaLISA, 16 h; hits give low values. activity change, % at 57.5 µM. hit rate 4.7% among 360,000. AID 743279; in the data active = activity change below about -50%; inconclusive = mostly about -30% to -49%
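THP-1 cells pretreated 1 hr with compounds (up to 57.5 uM final), then stimulated with LPS (250 ng/mL final) plus ATP (1.25 mM final); secreted IL-1B measured by AlphaLISA after 16 hr, decreased signal indicating inhibition.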
Giardia kill = Giardia lamblia killing. hit rate 0.15% among 340,000. Giardia lamblia trophozoite viability. activity change, % at 7.66 µM, hits read low; in the data active = activity change below about -80%; inconclusive = between about -30% and that limit;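 also: parasites exposed to compound for two days anaerobically before the ATP read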
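Anaerobic 48 hrs incubation at 37 deg C of 100 trophozoites/well with test compounds; ATPLite 1-Step luminescence, 15-30 min RT, reports cellular ATP as viability.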
TDP1 block = blocks human tyrosyl-DNA phosphodiesterase 1; Q9NUW8; recombinant TDP1, AlphaScreen DNA substrate cleavage; Potency, µM (series often up to 130 µM), without a hit: top-dose activity change, negative = inhibition, most hits filed as inhibitors; hit rate 0.28% among 350,000; also: potency is read from the fitted curve at half-maximal effect; nearly all actives have a fitted effect of over 40% in size
Target sequence (Q9NUW8 whole entry, looked up): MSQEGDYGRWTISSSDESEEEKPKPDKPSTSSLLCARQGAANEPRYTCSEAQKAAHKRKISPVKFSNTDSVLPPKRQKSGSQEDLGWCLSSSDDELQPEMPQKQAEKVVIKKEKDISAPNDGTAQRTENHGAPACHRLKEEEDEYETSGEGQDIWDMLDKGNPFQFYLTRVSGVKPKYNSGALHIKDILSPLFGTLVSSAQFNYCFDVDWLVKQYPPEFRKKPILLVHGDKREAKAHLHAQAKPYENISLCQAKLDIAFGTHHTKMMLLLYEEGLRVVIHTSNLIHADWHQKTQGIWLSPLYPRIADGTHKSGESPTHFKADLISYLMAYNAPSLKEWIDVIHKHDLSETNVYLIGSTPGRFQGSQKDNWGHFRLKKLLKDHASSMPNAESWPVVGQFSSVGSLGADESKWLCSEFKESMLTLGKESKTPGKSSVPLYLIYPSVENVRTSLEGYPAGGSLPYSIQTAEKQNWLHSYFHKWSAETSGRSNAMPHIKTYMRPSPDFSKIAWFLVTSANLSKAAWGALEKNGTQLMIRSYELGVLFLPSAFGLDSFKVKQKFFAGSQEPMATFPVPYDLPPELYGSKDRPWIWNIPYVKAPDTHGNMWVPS
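Recombinant E. coli-expressed Tdp1 (1 nM) preincubated with compound 15 min at RT, then 5'-biotin/3'-phosphotyrosine-FITC DNA substrate (15 nM) added for 5 min. AlphaScreen beads (10 ug/ml) added, 10 min RT; tyrosine-FITC cleavage read as signal loss.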
Numbers without * were called inactive; ? = inconclusive; · = no result given; [ ] = dose if it differs, or a comment. Compounds with a hit are over-represented: about 19% of the library has one in this group of screens. Unless noted, calls follow the shape of the dose curve; as a rule, active = well fitted curve in the direction sought with a large enough effect; inconclusive = small, poorly fitted or top-dose-only effect, or another doubt; inactive = no such curve, though single readings can be large; an effect the other way counts as inactive or inconclusive. % is scaled to controls: 0 for no effect and ±100 for the full control effect.

SMILES	DT40 TDP1 no CPT	ELG1 DNA repair	TDP1 cell CPT	IL-1B inflam inh	Giardia kill	TDP1 block
O=c1[nH]c2ccccc2n2c(C(F)(F)F)nnc12	-3.1%	12.2%	-3.6%	20.2	6.9	·
Cc1cc(C)nc(SCC(=O)NN=Cc2ccc(C)o2)n1	-10.5%	8.8%	-0.5%	27.9	10.9	-16.3%
COc1ccc(-c2cccc(C3CC=CC4C3C(=O)N(Cc3ccccc3)C4c3ccc(C(F)(F)F)cc3)c2)cc1 (configuration not stated)	14.6µM*	?	?	48.4	10.1	9.7%
Cc1cccc(C)c1NC(=O)COC(=O)c1cccnc1	16.9%	16.7%	-15.6%	14.9	-12.0	1.2%
COc1ccccc1N(C)c1cc2c(c3c1ccn3C)C1CCC2O1 (configuration not stated)	?	·	23.1µM*	0.0	·	·
COc1ccccc1NC(=O)C(=O)NCC(c1ccco1)N1CCc2ccccc21 (configuration not stated)	?	11.2%	?	-7.7	-3.1	7.4%[0.505 µM]
CCOC(=O)N1CCc2c(sc(NCc3ccc(OC)c(Br)c3)c2C(=O)Nc2cc(OC)ccc2OC)C1	?	·	?	·	·	10.4%
Cc1ccc(S(=O)(=O)Cc2ccc(C(=O)O)o2)cc1	-16.8%	6.1%	4.7%	0.0	-16.5	39.8µM*
Cc1cccc(NCc2cc(Cl)ccc2O)n1	-14.2%	13.8%	-26.4%	-78.6*	3.3	2.2%
Cc1nc(Nc2ccccc2C(F)(F)F)sc1C(=O)N(C)C	?	?	-2.0%	-51.5*	-29.3	0.0%
CCOc1ccc(S(=O)(=O)c2cn(Cc3cc(C)ccc3C)c3ccc(OCC)cc3c2=O)cc1	?	·	?	·	·	6.4%
NC1=NC[C@@H](Cc2ccc(O)cc2)N1CCCCC1CCCCC1	3.66µM*	-1.9%	5.17µM*	?	0.4	1.2%
Cc1cccc(C(=O)Oc2ccccc2/C=N/Nc2ccc([N+](=O)[O-])cc2)c1	16.4µM*	?	29.1µM*	-6.2	-6.3	2.3%
COc1ccc(NC(=O)CN(C)S(=O)(=O)c2ccc3c(c2)CCCN3C(C)=O)cc1Cl	20.6µM*	·	?	·	·	3.3%
Cc1ccccc1CS(=O)(=O)c1nnc([C@H](Cc2ccccc2)NC(=O)OC(C)(C)C)o1	2.06µM*	?	0.651µM*	?	-3.4	4.0%
CC(C)(C)C(C(=O)NCc1ccccc1)N1CCN(C(=O)C2CCCO2)CC1 (configuration not stated)	3.9%	·	-4.5%	0.0	·	·
Cc1nc(NCc2c(C)nn(C)c2Cl)sc1-c1ccn(CC2COc3ccccc3O2)n1 (configuration not stated)	20.6µM*	·	16.4µM*	·	·	·
COc1cc(/C=C/C(=O)NC(=O)c2ccccc2O)ccc1O	-7.4%	18.2%	2.7%	-5.5	0.9	3.7%
CCC(CC)C(=O)Nc1nnc(SCC(=O)N2CCN(c3ccccc3OC)CC2)s1	20.6µM*	?	20.6µM*	-14.6	10.7	7.7%
O=C(NCC(c1ccco1)N1CCCC1)c1cccc(S(=O)(=O)N2CCCCC2)c1 (configuration not stated)	?	·	?	27.0	·	·
CCOc1ccc(C(=O)NCC(=O)NCC2CCCCC2)cc1OCC	-16.5%	-9.6%	-1.4%	1.6	-10.2	·
CCOC(=O)c1cnc2ccc(Cl)cc2c1N1CCN(C)CC1	-28.5%	-19.1%	?	-24.8	-9.6	4.5%
COc1ccc(C[C@H]2CN3C(=NC[C@H]3C)N2CCNC(=O)c2ccc(C)c(Br)c2)cc1	5.8µM*	3.6%	6.51µM*	?	-11.8	5.1%
Cc1ccc(NC(=O)CN2C(=O)CCc3cc(S(=O)(=O)N4CCOCC4)ccc32)c(C)c1	-14.9%	·	-18.2%	·	·	3.8%
CC1=CN2C(=N)/C(=C/c3ccco3)C(=O)N=C2S1	-15.8%	?	-11.2%	-3.9	-13.3	0.0%
